Columns and labels:
[1] = target: Protein kinase C gamma type (Homo sapiens) (UniProt P05129); conditions: at 1 µM;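 note: each value is an averaged percent inhibition of the enzyme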
[2] = target: T1, Protein kinase C iota type (Homo sapiens) (UniProt P41743); conditions: at 0.1 µM
T1 sequence (whole entry): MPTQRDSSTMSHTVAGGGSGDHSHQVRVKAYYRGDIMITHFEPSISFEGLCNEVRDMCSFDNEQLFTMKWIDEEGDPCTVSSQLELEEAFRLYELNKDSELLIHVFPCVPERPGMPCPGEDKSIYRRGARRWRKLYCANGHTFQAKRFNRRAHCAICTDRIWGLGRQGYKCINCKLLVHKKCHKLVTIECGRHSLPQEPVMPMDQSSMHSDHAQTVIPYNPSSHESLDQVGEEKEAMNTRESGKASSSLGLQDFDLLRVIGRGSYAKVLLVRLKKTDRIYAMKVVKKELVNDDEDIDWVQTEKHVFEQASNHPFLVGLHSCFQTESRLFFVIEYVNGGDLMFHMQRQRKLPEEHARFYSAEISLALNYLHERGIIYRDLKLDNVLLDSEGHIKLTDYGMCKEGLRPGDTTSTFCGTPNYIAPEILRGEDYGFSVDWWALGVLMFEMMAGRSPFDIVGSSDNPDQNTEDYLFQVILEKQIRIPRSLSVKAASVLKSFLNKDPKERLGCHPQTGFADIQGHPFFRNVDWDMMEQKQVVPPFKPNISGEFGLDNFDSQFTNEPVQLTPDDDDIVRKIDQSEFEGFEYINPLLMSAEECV

[3] = target: T1, Protein kinase C iota type (Homo sapiens); conditions: at 1 µM
[4] = target: Protein kinase C theta type (Homo sapiens) (UniProt Q04759); conditions: at 0.1 µM
Sequence of Protein kinase C theta type (Homo sapiens) (Q04759 whole entry, looked up): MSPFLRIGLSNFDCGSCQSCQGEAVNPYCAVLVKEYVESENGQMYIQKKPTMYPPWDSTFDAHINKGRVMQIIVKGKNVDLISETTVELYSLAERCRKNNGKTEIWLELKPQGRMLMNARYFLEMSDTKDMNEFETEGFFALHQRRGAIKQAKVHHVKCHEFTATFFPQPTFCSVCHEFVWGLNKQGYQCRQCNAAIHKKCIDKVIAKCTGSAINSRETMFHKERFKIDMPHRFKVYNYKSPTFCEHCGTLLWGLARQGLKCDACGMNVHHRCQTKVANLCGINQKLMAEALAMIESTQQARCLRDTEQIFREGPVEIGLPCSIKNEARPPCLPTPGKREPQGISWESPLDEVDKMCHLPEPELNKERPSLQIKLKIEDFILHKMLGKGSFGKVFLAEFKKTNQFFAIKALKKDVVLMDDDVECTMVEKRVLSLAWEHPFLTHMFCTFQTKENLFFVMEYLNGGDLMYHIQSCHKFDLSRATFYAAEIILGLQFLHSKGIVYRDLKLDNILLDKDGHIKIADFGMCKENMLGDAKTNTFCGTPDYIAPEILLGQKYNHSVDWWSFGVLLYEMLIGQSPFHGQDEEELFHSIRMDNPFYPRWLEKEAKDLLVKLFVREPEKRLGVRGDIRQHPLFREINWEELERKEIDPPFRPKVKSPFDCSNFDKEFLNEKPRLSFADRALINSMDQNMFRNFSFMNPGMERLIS

[5] = target: Protein kinase C theta type (Homo sapiens) (UniProt Q04759); conditions: at 1 µM
[6] = target: Protein kinase C beta type (Homo sapiens) (UniProt P05771); conditions: at 0.1 µM
Sequence of Protein kinase C beta type (Homo sapiens) (P05771 2-671 limits assumed): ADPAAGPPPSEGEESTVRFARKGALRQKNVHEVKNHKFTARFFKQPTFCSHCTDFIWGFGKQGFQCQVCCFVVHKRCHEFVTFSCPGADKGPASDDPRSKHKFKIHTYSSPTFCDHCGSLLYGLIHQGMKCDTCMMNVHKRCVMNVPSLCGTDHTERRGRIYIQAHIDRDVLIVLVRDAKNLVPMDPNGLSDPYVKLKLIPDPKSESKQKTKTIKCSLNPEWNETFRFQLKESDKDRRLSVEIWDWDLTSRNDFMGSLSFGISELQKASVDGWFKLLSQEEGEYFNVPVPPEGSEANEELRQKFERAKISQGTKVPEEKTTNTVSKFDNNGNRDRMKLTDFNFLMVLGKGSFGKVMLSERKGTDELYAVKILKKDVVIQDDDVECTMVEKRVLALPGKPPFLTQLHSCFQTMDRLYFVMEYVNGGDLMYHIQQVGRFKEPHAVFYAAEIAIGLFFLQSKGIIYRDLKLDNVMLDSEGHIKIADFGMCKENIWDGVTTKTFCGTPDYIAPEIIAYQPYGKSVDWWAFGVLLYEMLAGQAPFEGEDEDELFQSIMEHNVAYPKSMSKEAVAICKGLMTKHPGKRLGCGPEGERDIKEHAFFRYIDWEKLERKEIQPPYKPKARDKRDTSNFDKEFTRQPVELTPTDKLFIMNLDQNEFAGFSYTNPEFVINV

[7] = target: Protein kinase C beta type (Homo sapiens) (UniProt P05771); conditions: at 1 µM
[8] = target: T2, Serine/threonine-protein kinase D1 (Homo sapiens) (UniProt Q15139); conditions: at 0.1 µM
T2 sequence (whole entry): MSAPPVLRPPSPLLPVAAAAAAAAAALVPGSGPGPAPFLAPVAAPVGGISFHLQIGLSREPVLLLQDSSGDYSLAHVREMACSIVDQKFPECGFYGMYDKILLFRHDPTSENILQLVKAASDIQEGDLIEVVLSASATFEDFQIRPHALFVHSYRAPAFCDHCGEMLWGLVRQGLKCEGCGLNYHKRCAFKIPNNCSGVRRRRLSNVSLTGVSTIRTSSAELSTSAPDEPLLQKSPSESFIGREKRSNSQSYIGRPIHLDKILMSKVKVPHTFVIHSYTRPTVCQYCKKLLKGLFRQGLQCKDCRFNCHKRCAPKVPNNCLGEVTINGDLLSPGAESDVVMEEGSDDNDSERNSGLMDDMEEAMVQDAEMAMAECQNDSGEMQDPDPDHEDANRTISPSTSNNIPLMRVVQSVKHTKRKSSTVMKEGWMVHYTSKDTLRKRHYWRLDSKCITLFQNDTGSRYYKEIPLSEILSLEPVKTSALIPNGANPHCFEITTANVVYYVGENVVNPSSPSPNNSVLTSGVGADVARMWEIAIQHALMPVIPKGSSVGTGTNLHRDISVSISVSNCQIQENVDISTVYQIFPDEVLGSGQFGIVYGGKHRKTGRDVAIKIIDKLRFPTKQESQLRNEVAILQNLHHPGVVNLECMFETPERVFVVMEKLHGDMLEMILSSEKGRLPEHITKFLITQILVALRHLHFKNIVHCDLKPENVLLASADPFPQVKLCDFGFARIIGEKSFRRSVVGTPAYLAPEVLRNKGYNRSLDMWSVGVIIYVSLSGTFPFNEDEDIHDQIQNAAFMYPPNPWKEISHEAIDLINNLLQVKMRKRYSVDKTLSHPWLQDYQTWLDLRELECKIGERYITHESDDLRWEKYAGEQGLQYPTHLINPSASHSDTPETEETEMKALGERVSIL

[9] = target: T2, Serine/threonine-protein kinase D1 (Homo sapiens); conditions: at 1 µM
[10] = target: T3, Serine/threonine-protein kinase D2 (Homo sapiens) (UniProt Q9BZL6); conditions: at 0.1 µM
T3 sequence (whole entry): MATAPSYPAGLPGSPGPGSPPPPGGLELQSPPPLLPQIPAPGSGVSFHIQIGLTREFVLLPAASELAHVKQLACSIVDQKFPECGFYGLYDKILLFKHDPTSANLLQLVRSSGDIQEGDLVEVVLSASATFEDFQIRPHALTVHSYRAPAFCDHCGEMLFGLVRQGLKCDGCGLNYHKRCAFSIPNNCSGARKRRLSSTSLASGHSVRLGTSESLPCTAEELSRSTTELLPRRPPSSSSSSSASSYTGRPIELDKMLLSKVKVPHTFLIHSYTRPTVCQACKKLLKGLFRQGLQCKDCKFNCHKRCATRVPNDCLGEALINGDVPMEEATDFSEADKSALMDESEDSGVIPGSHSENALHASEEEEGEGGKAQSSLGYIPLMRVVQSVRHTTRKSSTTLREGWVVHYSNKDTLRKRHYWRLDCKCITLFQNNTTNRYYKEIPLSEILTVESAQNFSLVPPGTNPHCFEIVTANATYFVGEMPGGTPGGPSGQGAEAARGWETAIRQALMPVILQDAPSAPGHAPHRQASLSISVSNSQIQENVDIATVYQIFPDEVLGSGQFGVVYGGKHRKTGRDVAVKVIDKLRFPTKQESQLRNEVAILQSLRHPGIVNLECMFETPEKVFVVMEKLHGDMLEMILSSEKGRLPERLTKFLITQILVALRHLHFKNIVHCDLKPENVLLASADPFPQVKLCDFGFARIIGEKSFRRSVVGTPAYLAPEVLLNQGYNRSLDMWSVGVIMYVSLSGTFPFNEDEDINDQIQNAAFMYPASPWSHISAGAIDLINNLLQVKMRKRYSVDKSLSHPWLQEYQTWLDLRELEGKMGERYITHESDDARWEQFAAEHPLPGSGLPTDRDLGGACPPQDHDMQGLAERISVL

[11] = target: T3, Serine/threonine-protein kinase D2 (Homo sapiens); conditions: at 1 µM
[12] = target: T4, Serine/threonine-protein kinase D3 (Homo sapiens) (UniProt O94806); conditions: at 0.1 µM
T4 sequence (whole entry): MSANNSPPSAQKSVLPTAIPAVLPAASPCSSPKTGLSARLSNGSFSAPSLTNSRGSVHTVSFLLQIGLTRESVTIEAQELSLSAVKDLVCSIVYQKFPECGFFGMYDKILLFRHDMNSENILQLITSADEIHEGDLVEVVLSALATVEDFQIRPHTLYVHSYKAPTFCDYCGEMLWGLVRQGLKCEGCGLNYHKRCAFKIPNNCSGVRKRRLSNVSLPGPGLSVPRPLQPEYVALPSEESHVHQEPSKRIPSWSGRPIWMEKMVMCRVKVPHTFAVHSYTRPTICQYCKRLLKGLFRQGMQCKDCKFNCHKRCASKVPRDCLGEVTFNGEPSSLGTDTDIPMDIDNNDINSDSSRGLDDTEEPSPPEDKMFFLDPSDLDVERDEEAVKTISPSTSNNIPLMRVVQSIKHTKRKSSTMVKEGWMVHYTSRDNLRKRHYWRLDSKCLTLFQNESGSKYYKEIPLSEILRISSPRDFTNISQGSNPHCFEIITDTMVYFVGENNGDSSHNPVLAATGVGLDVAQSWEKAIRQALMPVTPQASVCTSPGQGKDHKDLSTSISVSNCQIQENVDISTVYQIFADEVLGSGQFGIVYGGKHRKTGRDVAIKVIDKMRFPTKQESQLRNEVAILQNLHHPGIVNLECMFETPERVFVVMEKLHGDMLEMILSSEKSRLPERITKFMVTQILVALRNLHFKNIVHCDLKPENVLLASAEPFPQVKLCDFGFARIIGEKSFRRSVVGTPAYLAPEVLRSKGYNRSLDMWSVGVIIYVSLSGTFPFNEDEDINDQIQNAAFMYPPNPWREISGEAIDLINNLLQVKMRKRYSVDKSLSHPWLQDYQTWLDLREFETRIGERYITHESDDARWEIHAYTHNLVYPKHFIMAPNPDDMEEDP

[13] = target: T4, Serine/threonine-protein kinase D3 (Homo sapiens); conditions: at 1 µM
[14] = target: T5, cGMP-dependent protein kinase 1 (Homo sapiens) (UniProt Q13976); conditions: at 0.1 µM
T5 sequence (whole entry): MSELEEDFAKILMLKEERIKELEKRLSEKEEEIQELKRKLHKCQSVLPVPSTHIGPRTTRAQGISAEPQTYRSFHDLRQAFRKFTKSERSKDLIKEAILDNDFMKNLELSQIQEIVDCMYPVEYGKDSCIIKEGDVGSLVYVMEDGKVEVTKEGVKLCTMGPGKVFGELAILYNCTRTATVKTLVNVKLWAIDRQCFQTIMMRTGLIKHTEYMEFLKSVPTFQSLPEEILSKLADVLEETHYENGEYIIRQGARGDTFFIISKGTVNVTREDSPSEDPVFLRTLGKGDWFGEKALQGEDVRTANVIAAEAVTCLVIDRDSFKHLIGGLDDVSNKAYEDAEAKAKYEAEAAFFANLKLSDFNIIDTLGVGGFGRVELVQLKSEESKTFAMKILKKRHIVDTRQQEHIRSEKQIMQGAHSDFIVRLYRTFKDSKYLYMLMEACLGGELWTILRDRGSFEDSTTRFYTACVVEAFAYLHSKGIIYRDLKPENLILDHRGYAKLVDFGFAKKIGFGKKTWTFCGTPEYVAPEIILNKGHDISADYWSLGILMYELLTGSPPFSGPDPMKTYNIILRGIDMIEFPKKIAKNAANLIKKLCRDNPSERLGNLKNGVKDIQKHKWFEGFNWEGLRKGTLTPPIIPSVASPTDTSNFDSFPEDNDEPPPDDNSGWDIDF

[15] = target: T5, cGMP-dependent protein kinase 1 (Homo sapiens); conditions: at 1 µM
[16] = target: T6, cGMP-dependent protein kinase 2 (Homo sapiens) (UniProt Q13237); conditions: at 0.1 µM
T6 sequence (whole entry): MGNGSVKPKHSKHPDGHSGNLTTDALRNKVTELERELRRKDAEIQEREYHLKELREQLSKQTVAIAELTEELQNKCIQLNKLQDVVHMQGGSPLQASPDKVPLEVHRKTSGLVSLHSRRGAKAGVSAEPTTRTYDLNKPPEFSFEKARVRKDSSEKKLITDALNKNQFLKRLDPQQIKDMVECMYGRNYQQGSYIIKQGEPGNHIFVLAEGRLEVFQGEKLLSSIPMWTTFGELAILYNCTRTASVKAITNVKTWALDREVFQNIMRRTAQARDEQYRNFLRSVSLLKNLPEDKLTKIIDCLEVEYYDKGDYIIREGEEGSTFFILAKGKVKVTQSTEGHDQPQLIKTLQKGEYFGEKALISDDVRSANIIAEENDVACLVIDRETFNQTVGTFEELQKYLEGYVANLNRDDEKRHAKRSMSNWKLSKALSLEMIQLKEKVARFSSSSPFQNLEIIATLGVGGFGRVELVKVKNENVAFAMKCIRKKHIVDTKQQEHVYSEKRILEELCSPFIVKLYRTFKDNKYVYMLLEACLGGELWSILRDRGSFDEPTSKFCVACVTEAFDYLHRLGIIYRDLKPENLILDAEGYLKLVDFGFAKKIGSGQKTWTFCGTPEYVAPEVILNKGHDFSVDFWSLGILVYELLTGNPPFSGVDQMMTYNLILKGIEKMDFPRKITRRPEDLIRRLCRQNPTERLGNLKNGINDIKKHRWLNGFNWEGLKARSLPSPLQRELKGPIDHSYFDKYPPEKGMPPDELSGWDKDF

[17] = target: T6, cGMP-dependent protein kinase 2 (Homo sapiens); conditions: at 1 µM
[18] = target: T7, cAMP-dependent protein kinase catalytic subunit PRKX (Homo sapiens) (UniProt P51817); conditions: at 0.1 µM
T7 sequence (whole entry): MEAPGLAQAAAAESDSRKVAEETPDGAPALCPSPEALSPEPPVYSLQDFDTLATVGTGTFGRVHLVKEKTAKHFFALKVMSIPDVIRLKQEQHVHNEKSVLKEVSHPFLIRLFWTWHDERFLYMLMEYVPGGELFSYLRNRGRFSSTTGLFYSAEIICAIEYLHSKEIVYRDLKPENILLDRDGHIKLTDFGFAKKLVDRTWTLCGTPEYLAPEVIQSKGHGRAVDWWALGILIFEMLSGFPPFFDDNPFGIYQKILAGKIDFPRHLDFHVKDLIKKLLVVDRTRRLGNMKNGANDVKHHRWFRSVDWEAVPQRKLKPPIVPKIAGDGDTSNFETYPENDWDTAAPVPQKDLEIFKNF

[19] = target: T7, cAMP-dependent protein kinase catalytic subunit PRKX (Homo sapiens); conditions: at 1 µM
[20] = target: Rho-associated protein kinase 1 (Homo sapiens) (UniProt Q13464); conditions: at 0.1 µM;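 note: values are mean percent inhibition of ROCK1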
Sequence of Rho-associated protein kinase 1 (Homo sapiens) (Q13464 2-1354 limits assumed): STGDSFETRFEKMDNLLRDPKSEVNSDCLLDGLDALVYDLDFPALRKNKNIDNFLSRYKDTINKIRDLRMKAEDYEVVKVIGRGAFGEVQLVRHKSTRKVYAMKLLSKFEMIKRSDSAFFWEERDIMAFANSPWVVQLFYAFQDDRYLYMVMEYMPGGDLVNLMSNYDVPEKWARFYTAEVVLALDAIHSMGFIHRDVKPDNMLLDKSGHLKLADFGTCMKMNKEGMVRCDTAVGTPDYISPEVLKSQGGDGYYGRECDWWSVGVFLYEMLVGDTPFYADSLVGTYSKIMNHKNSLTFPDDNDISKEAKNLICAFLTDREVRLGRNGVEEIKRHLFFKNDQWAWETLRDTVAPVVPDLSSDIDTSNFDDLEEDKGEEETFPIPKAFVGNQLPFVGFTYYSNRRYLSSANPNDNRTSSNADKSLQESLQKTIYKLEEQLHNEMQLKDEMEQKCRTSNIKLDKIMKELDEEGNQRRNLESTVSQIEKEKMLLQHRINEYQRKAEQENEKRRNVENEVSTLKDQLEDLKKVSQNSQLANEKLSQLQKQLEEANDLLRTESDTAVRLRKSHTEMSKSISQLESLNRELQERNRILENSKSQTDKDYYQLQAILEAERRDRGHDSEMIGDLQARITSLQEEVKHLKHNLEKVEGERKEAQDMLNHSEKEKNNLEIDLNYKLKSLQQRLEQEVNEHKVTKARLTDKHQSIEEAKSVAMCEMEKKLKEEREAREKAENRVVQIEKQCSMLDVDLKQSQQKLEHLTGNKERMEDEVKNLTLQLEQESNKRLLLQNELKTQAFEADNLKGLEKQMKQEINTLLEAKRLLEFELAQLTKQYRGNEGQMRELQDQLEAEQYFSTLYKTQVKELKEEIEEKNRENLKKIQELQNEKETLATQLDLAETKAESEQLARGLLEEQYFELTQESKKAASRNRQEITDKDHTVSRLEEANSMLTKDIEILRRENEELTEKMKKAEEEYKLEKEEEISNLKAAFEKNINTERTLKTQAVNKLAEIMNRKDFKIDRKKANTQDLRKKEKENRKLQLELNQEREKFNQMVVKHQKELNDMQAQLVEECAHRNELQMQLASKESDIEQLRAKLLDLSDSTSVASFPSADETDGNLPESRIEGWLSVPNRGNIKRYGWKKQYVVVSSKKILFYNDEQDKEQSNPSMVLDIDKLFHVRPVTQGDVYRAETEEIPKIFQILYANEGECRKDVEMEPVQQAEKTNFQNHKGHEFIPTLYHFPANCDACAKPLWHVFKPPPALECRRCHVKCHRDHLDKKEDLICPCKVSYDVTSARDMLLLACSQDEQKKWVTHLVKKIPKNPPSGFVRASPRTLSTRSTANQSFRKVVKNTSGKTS

SMILES: Nc1nccc(-c2c(-c3ccc(F)cc3)ncn2CCCN2CCOCC2)n1
- inhibition [1]: 6.84%
- inhibition [2]: 3.1%
- inhibition [3]: 3.21%
- inhibition [4]: 2.24%
- inhibition [5]: 3.31%
- inhibition [6]: 3.01%
- inhibition [7]: 7.42%
- inhibition [8]: 4.07%
- inhibition [9]: 5.03%
- inhibition [10]: 5.14%
- inhibition [11]: 4.5%
- inhibition [12]: 4.8%
- inhibition [13]: 4.86%
- inhibition [14]: 4.04%
- inhibition [15]: 4.99%
- inhibition [16]: 2.72%
- inhibition [17]: 3.95%
- inhibition [18]: 2.51%
- inhibition [19]: 5.13%
- inhibition [20]: 2.49%

SMILES: CCCN1CCCC(c2ccc(Nc3nc(Nc4cc(F)ccc4C(N)=O)c4cc[nH]c4n3)c(OC)c2)C1 (stereo not given)
- inhibition [1]: 22%
- inhibition [2]: 0.84%
- inhibition [3]: 2.93%
- inhibition [4]: 1.64%
- inhibition [5]: 4.89%
- inhibition [6]: 1.85%
- inhibition [7]: 5.27%
- inhibition [8]: 32.2%
- inhibition [9]: 79.5%
- inhibition [10]: 25.9%
- inhibition [11]: 81.1%
- inhibition [12]: 19.6%
- inhibition [13]: 72.7%
- inhibition [14]: 7.1%
- inhibition [15]: 32.9%
- inhibition [16]: 4.78%
- inhibition [17]: 26.3%
- inhibition [18]: 0.44%
- inhibition [19]: 0.52%
- inhibition [20]: 22.5%

SMILES: NS(=O)(=O)c1ccc(NC=C2C(=O)Nc3ccc4ncsc4c32)cc1
- inhibition [1]: 9.7%
- inhibition [2]: 2.56%
- inhibition [3]: 5.28%
- inhibition [4]: 3.44%
- inhibition [5]: 11.8%
- inhibition [6]: 2.28%
- inhibition [7]: 6.13%
- inhibition [8]: 28.5%
- inhibition [9]: 78.4%
- inhibition [10]: 21.3%
- inhibition [11]: 79%
- inhibition [12]: 19.4%
- inhibition [13]: 76.3%
- inhibition [14]: 6.31%
- inhibition [15]: 28.6%
- inhibition [16]: 18.4%
- inhibition [17]: 61.7%
- inhibition [18]: 2.2%
- inhibition [19]: 12.2%
- inhibition [20]: 15.5%

Reference: ChEMBL document CHEMBL1961873, “Compounds: GSK PKIS; Assays: Nanosyn kinase panel” (2012)
